Experimental findings from PubChem BioAssay are described below.

Calls of active or inactive are those of the source. Unless noted, how the calls were made is not given here.

Test [1] concerns Wnt5a (protein binding on small-molecule microarray). In words: small molecules binding Wnt5a protein – biophysical, small-molecule microarray, 635/667 nm fluorescence, primary screen (AID 1142).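 Further: fluorescence read at 667 nm with signal to noise per printed feature.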 The settings on record: 635 nm fluorescence, higher = more signal.
Test [2] is described as follows: ATP-based viability of Huh7 replicon cells – cell-based, CellTiter-Glo luminescence, basal, 48 h, cytotoxicity control for HCV replication inhibitor project, primary screen (AID 1143).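 Further: Huh7 hepatoma cells carrying a hepatitis C replication reporter with no stimulus; test concentration not given here.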 The settings on record: higher = more signal, called active from +8 up or from −8 down.
A short description of test [3]: Pseudomonas biofilm growth suppression – PAO1 strain, BacTiter-Glo luminescence, LB-PBS, primary screen (AID 1144). The settings on record: P. aeruginosa PAO1 biofilm, 12 h, higher = more signal.
The nature of test [4]: basal CRE-LacZ reporter activity in PC12 – cell-based, unstimulated, primary screen (AID 1145). The settings on record: no forskolin, luminescence, 4.5 h, higher = more signal, called active from +8 up or from −8 down.
The nature of test [5]: forskolin-driven CRE-LacZ activity in PC12 – cell-based, CRE-LacZ reporter, forskolin-stimulated, primary screen (AID 1146).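 Further: PC12 cells with 6xCRE LacZ reporter stimulated by forskolin 10 µM; beta-galactosidase reporter signal reflecting CREB driven transcription.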 The settings on record: luminescence, 4.5 h, higher = more signal, called active from +8 up or from −8 down.
Test [6] has as its target Streptavidin (Streptomyces avidinii) (UniProt P22629). In words: compounds binding control protein streptavidin – biophysical, small-molecule microarray, 635/667 nm fluorescence, artefact control for SMM compound annotation, primary screen (AID 1147).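 Further: signal reflects streptavidin binding to arrayed compounds as a control protein.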 The settings on record: higher = more signal.
The nature of test [7]: probe aInhba binding on compound microarray – biochemical, small-molecule microarray, 635/667 nm fluorescence, primary screen (AID 1148).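 Further: score merges 667nm spot fluorescence with signal-to-noise for antibody binding to printed compounds.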 The settings on record: higher = more signal.
For test [8], the target named is Torsin-1A (Homo sapiens) (UniProt O14656). In words: TOR1A wild-type binding on microarray – cell lysate, small-molecule microarray, lysate, 635/667 nm, primary screen (AID 1149). The settings on record: COS7 hTOR1A-WT lysate, 635 nm fluorescence, higher = more signal.
For test [9] the target is unchanged. In words: torsin A mutant lysate binding on microarrays – cell lysate, small-molecule microarray, COS7 lysate, 635/667 nm fluorescence, primary screen (AID 1150).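 Further: score pools 667 nm emission and signal to noise measuring lysate protein binding.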 The settings on record: COS7 hTOR1A mutant lysate, 635 nm fluorescence, higher = more signal.
For test [10], the system named is Sonic hedgehog protein (Shh). In words: Sonic hedgehog microarray binding compounds – biochemical, small-molecule microarray, 635/667 nm fluorescence, primary screen (AID 1151).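 Further: Shh protein binding to compounds spotted on small-molecule microarray slides; score combines spot fluorescence intensity with signal-to-noise across triplicate slides.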 The settings on record: 635 nm fluorescence, higher = more signal.
A short description of test [11]: optical density shifts of acrAB sulA E. coli – strain DRC41, OD650, 48 h, E. coli filamentation inducer project, primary screen (AID 1152).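 Further: E. coli MC1000 strain DRC41 lacking acrAB efflux pump and sulA.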 The settings on record: higher = more signal, called active from +8 up or from −8 down.
Test [12] can be described thus: probe aLefty1 binding on compound microarray – biochemical, small-molecule microarray, 635/667 nm fluorescence, primary screen (AID 1153).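 Further: score merges spot fluorescence with signal-to-noise ratio from the scanned slide images.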 The settings on record: higher = more signal.
The nature of test [13]: plasmodial surface anion channel blockers, osmotic lysis – cell-based, P. falciparum Indochina, OD700, 1 h, primary screen (AID 1154). The settings on record: P. falciparum Indochina infected RBC osmotic lysis, higher = more signal, called active from +8 up or from −8 down.
Test [14] in a line: plasmodial surface anion channel blockers, osmotic lysis – cell-based, P. falciparum Indochina, OD700, 2 h, primary screen (AID 1155).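 Further: lysis reports solute entry through the parasite surface anion channel PSAC.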 The settings on record: P. falciparum Indochina infected erythrocytes, higher = more signal, called active from +8 up or from −8 down.
A short description of test [15]: changes in parasitized red cell lysis, either direction – P. falciparum Indochina, OD700, 3 h, PSAC antagonist project, primary screen (AID 1156). The settings on record: P. falciparum-infected erythrocytes, osmotic lysis, higher = more signal, called active from +8 up or from −8 down.
Test [16] in a line: plasmodial surface anion channel blockers, osmotic lysis – cell-based, P. falciparum Indochina, OD700, 18 h, primary screen (AID 1157). The settings on record: P. falciparum Indochina infected erythrocytes, osmotic lysis OD700, 18 h; higher = more signal, called active from +8 up or from −8 down.
A short description of test [17]: S6 kinase pathway phospho-S6 level changes – cell-based, A549, cytoblot, luminescence, serum-stimulated, primary screen (AID 1158).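 Further: serum-stimulated A549 lung adenocarcinoma cells; signal is phosphorylated S6 detected by cytoblot immunostaining with HRP secondary.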 The settings on record: 5 h, higher = more signal.
In test [18] the target is NADPH oxidase 2 (Homo sapiens) (UniProt P04839). In words: compounds shifting NOX2 Amplex Red fluorescence – cell-based, HEK293-NOX2, PMA-stimulated, NOX inhibitor project, primary screen (AID 1159). Further: test concentration not given here. The settings on record: 45 min, higher = more signal, called active from +8 up or from −8 down.
For test [19], the target named is NADPH oxidase 4 (Homo sapiens) (UniProt Q9NPH5). In words: compounds shifting NOX4 Amplex Red fluorescence – cell-based, HEK293-NOX4, tetracycline-induced, NOX inhibitor project, primary screen (AID 1160). The settings on record: HEK293-NOX4, Amplex Red H2O2 fluorescence, 45 min; higher = more signal, called active from +8 up or from −8 down.
Test [20] deals with NADPH oxidase 5 (Homo sapiens) (UniProt Q96PH1). In words: compounds shifting NOX5 Amplex Red fluorescence – cell-based, HEK293-NOX5, NOX inhibitor project, primary screen (AID 1161). The settings on record: HEK293-NOX5, ionomycin, 45 min, higher = more signal.
Sequence of NADPH oxidase 5 (Homo sapiens) (Q96PH1 whole entry, looked up): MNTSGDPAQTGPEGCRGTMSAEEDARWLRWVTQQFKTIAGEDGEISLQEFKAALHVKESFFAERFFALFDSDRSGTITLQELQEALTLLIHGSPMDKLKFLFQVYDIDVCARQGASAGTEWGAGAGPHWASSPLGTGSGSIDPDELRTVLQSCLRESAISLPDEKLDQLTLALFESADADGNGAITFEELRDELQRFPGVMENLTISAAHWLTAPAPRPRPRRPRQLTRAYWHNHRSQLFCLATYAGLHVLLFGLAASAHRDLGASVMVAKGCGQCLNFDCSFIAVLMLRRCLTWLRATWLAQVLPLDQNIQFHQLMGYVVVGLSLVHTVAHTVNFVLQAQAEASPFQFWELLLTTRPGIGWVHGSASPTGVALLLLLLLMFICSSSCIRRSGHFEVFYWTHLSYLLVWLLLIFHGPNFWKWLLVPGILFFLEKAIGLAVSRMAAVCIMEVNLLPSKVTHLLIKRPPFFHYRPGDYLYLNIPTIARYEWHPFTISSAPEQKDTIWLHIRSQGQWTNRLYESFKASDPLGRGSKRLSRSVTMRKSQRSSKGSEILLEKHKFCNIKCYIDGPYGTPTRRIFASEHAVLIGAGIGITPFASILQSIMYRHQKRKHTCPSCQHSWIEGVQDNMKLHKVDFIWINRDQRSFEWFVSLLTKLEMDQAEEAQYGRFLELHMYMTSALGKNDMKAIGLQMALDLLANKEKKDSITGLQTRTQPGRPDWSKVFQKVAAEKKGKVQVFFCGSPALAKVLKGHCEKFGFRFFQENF

Sequence of Streptavidin (Streptomyces avidinii) (P22629 whole entry, looked up): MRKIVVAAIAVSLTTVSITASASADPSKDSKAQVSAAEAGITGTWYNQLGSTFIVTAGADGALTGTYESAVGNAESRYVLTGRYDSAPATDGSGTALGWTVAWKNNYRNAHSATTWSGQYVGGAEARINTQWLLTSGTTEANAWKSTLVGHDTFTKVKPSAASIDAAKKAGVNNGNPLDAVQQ
Sequence of NADPH oxidase 2 (Homo sapiens) (P04839 whole entry, looked up): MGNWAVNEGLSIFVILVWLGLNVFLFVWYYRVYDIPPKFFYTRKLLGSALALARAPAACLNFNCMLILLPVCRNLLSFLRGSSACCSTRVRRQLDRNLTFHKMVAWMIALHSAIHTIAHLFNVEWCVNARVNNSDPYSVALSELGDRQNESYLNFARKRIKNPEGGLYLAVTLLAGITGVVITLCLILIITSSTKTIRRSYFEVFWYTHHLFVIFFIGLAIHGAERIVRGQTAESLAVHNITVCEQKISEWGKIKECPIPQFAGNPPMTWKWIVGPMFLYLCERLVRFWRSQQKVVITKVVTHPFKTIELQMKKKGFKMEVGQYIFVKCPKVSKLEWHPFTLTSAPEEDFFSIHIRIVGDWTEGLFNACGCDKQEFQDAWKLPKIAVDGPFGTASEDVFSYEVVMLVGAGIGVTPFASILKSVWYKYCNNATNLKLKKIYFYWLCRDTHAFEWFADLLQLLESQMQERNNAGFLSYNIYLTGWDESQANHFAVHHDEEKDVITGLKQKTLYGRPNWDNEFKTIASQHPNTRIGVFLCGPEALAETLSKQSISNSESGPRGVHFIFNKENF
Sequence of Torsin-1A (Homo sapiens) (O14656 whole entry, looked up): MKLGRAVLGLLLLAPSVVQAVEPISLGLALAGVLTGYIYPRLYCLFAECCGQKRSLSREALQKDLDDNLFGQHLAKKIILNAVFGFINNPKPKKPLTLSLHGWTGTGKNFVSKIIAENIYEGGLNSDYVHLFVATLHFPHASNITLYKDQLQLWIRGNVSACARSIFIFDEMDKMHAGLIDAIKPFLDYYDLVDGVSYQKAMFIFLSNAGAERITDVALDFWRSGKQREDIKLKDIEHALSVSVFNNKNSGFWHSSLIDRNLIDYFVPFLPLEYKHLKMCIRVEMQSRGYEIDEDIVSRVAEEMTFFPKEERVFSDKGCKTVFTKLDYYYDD
Sequence of NADPH oxidase 4 (Homo sapiens) (Q9NPH5 whole entry, looked up): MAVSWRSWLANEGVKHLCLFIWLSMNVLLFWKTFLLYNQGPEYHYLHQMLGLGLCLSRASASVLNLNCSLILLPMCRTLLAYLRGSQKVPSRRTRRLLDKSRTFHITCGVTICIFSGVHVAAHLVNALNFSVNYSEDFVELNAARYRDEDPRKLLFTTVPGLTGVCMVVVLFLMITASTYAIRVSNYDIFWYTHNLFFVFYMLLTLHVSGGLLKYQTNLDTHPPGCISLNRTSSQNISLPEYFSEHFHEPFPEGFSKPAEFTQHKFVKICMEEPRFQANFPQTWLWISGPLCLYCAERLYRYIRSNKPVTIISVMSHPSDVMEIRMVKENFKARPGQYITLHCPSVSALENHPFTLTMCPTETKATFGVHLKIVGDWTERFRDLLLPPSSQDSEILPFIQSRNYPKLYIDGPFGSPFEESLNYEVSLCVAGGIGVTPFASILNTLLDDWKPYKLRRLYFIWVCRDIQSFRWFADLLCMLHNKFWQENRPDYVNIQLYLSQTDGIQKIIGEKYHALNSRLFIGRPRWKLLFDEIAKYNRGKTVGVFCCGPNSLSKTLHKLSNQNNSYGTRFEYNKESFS

For `CC(=O)OC[C@H]1O[C@H](CCON=C(C)C)C=C[C@@H]1OC(C)=O`, the composite z-score was 0.0141 in test [1]; 0.17 in test [6]; -0.038 in test [7]; -0.0297 with Torsin-1A (Homo sapiens) [8]; -0.115 in the test with Torsin-1A (Homo sapiens) [9]; 0.427 in test [10]. Besides, the composite z-score in test [12] was -0.0412. For the same compound, the z-score is 0.702 (inactive) in [2]; 0.249 (inactive) in test [3]; -0.715 (inactive) in test [4]; 0.383 (inactive) in test [5]; -1.66 (inactive) in test [11]; 0.158 (inactive) in [13]. Besides, the z-score in test [14] was 0.328 (inactive); in test [15], -0.599 (inactive); in test [16] it was 0.196 (inactive); in test [17], -0.71; in [18] it was 0.0813 (inactive); in [19] it was 0.151 (inactive). Also, the z-score in test [20] was -0.227.

Take `O=C1[C@H]2[C@H]3[C@H](O)[C@H](O)CC(=NO[C@@H]4O[C@H](CO)[C@@H](O)[C@H](O)[C@H]4O)[C@@H]3CC[C@H]2C(=O)N1C[C@@H]1CCCO1`: the composite z-score in [1] was 0.185; in [6] it was 0.0066; in test [7], -0.128; in the test with Torsin-1A (Homo sapiens) [8], 0.339; in the test with Torsin-1A (Homo sapiens) [9], -0.0388; in [10] it was 0.89. For the same compound, in test [12], the composite z-score was -0.0462. For the same compound, the z-score in [2] is -2.92 (inactive); in test [3] it was -0.131 (inactive); in test [4] it was 0.885 (inactive); in [5], 0.0432 (inactive); in test [11], -1.2 (inactive); in test [13] it was 0.377 (inactive). Also, the z-score in test [14] is -0.963 (inactive); in [15], 0.389 (inactive); in test [16], -2.39 (inactive); in test [17], 0.054; in test [18] it was -2.04 (inactive); in [19], -0.772 (inactive). Further, the z-score in test [20] was -0.711.

As for `CCOC(=O)[C@H](Cc1ccccc1)NC(=O)CCC1CC(OC(=O)NCCc2ccc(F)cc2)CC2(CCCC(COC(=O)NCc3cccc(C(F)(F)F)c3)O2)O1` (stereo not given in full), the composite z-score in test [1] was 0.011; in test [6], 0.899; in test [7], -0.101; with Torsin-1A (Homo sapiens) [8], 0.386; with Torsin-1A (Homo sapiens) [9], 0.376; in test [10], 1.48. This compound also gave a composite z-score in [12] of 0.0834. Also, the z-score in [2] was -2.08 (inactive); in test [3] it was 0.885 (inactive); in [4] it was -0.162 (inactive); in test [5], -0.605 (inactive); in test [11], 0.048 (inactive); in [13] it was -1.14 (inactive). For the same compound, the z-score was 0.277 (inactive) in test [14]; -0.017 (inactive) in test [15]; 0.344 (inactive) in test [16]; -0.354 in test [17]; 0.575 (inactive) in [18]; 0.488 (inactive) in [19]. Further, the z-score in test [20] stood at 0.837.

In the case of `COC(=O)[C@@H]1CC[C@H](C)[C@@H](c2ccc(C)cc2)N1C(=O)c1ccc(C=NOC[C@H]2O[C@H](c3ccccc3)C=C[C@@H]2Oc2ccc(OC)cc2)cc1`, the composite z-score in test [1] was -0.134; in test [6] it was -0.216; in test [7], 0.0018; in the test with Torsin-1A (Homo sapiens) [8] it was -0.671; in the test with Torsin-1A (Homo sapiens) [9] it was -0.329; in test [10] it was 0.415. This compound also yielded a composite z-score in test [12] of -0.0236. For the same compound, the z-score in test [2] was -0.814 (inactive); in test [3], 0.605 (inactive); in [4] it was 0.253 (inactive); in [5] it was 0.718 (inactive); in test [11], 0.229 (inactive); in [13], 0.639 (inactive). Besides, the z-score in [14] is 1.11 (inactive); in test [15], 0.708 (inactive); in test [16] it was 0.44 (inactive); in test [17] it was -0.0476; in [18] it was 1.65 (inactive); in test [19], 0.846 (inactive). Also, the z-score in [20] worked out at 0.385.

For the compound `CC(C)=CCCC(C)=CCON=C1C[C@@H](O)[C@@H](O)[C@@H]2[C@@H]3C(=O)N(C4CCCCC4)C(=O)[C@@H]3CC[C@H]12`, the composite z-score was 0.342 in test [1]; 0.12 in test [6]; -0.15 in [7]; 0.46 in the test with Torsin-1A (Homo sapiens) [8]; 0.159 with Torsin-1A (Homo sapiens) [9]; 1.01 in test [10]. This compound had a composite z-score in [12] of -0.132. Moreover, the z-score in test [2] is -2.76 (inactive); in test [3], 0.419 (inactive); in test [4] it was -0.38 (inactive); in test [5], -0.306 (inactive); in [11] it was 0.693 (inactive); in [13], 7.24 (inactive). Moreover, the z-score in [14] is 0.991 (inactive); in test [15], 1.11 (inactive); in [16], 0.645 (inactive); in test [17] it was -0.319; in test [18], -0.693 (inactive); in test [19] it was -1.02 (inactive). For the same compound, the z-score in test [20] was -4.91.

`C[C@@H](c1ccccc1)N1C(=O)[C@H]2[C@H]3[C@H](O)[C@H](O)CC(=NOCc4ccccc4)[C@@H]3CC[C@H]2C1=O`: the composite z-score in test [1] is 0.0765; in test [6], 0.665; in test [7], -0.0762; with Torsin-1A (Homo sapiens) [8] it was -0.407; with Torsin-1A (Homo sapiens) [9], -0.325; in test [10], -0.742. Further, the composite z-score in test [12] amounted to 0.426. Further, the z-score in [2] was 0.039 (inactive); in test [3] it was 1.01 (inactive); in test [4], 0.242 (inactive); in test [5] it was -0.166 (inactive); in test [11], -1.42 (inactive); in [13] it was 2.92 (inactive). For the same compound, the z-score is 0.117 (inactive) in [14]; 0.826 (inactive) in test [15]; 0.479 (inactive) in [16]; -0.547 in test [17]; -0.666 (inactive) in test [18]; 0.115 (inactive) in test [19]. In [20], the z-score was determined as 0.12.

In the case of `CCOC(=O)[C@H](Cc1ccccc1)NC(=O)CCC1CC(OC(=O)NCc2cccc3ccccc23)CC2(CCCC(COC(=O)NCC3CCCCC3)O2)O1` (stereo not given in full), the composite z-score worked out at 0.297 in [1]; 0.307 in [6]; 0.0155 in test [7]; 0.156 in the test with Torsin-1A (Homo sapiens) [8]; 0.224 in the test with Torsin-1A (Homo sapiens) [9]; 0.955 in [10]. Besides, in test [12], the composite z-score was -0.0662. For the same compound, the z-score in test [2] was -0.213 (inactive); in [3], -0.441 (inactive); in [4], -0.343 (inactive); in [5], 0.895 (inactive); in test [11], 0.0278 (inactive); in test [13] it was 1.78 (inactive). Further, the z-score is -0.393 (inactive) in test [14]; -1.94 (inactive) in test [15]; -0.611 (inactive) in test [16]; -0.154 in test [17]; 0.746 (inactive) in test [18]; 0.745 (inactive) in test [19]. The z-score in test [20] stood at 0.517.

As to `COc1ccc(-c2cnnc(CCCn3ccnc3-c3ccccc3)n2)cc1`, the composite z-score is 0.314 in [1]; 0.22 in test [6]; -0.144 in test [7]; 1.56 with Torsin-1A (Homo sapiens) [8]; 1.52 with Torsin-1A (Homo sapiens) [9]; 0.838 in test [10]. The compound also returned a composite z-score in [12] of -0.0576. The z-score is -4.68 (inactive) in test [2]; -0.459 (inactive) in test [3]; 1.37 (inactive) in test [4]; -0.631 (inactive) in [5]; -0.249 (inactive) in [11]; 26.2 (active) in test [13]. Also, the z-score in [14] is 9.62 (active); in test [15], 0.886 (inactive); in [16], 0.982 (inactive); in [17], -0.714; in [18] it was 1.27 (inactive); in [19] it was -0.372 (inactive). Further, the z-score in test [20] was -1.2.
